Screening data as filed in PubChem.
FMDV antiviral – High Throughput Screening for Foot and Mouth Disease Virus Antivirals. FMDV antiviral cell-based qHTS. Potency, µM (series often up to 57.9 µM), actives largely listed as inhibitors. actives 1.2% (n = 410,000); calls by dose curve; tested in HEK293T cells; note: read-out not given here; nearly all actives have a fitted effect of over 45% in size
HCMV antiviral – qHTS Assay for inhibitors of the human cytomegalovirus (HCMV); HFF cells, HCMV-luciferase reporter, 72 h; active compounds read low; AID 1259415, 2018; actives 4.5% (n = 410,000); activity change, negative = inhibition, % at 57.5 µM; in the data active = activity change below about -60%; inconclusive = no clear call, values can overlap the other calls; inactive = above about -39%
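Cell-based, HFFs, 1000 cells/well, 16 h 37C; cpds in DMSO + HCMV-luc, MOI 1 PFU/cell; 72 h 37C; OneGlo luminescence after 5 min RT; norm. to buffer vs Salinomycin 10uM.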
VACV mCherry inh – qHTS for Stage-Specific Inhibitors of Vaccinia Orthopoxvirus: mCherry Reporter Primary qHTS | Vaccinia virus mCherry reporter infection, fluorescence | Potency, µM (highest dose often 36.5 µM), actives largely listed as inhibitors | actives 0.63% (n = 310,000); calls by dose curve; tested in A549 cells; note: nearly all actives have a fitted effect of over 35% in size
Sm TGR inh – qHTS Assay for the Inhibitors of Schistosoma Mansoni Peroxiredoxins | purified TGR, DTNB reduction, TNB absorbance 405 nm | Potency, µM (doses to about 114 µM), actives largely listed as inhibitors | actives 3% (n = 360,000) | AID 485364, 2010; note: nearly all actives have a fitted effect of over 60% in size
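Kinetic colorimetric format: TGR-catalysed, NADPH-driven DTNB reduction monitored via TNB absorbance. Enzyme dispensed at 20 nM; compound exposure 15 min at room temperature before reaction start.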
VACV Venus inh – qHTS for Stage-Specific Inhibitors of Vaccinia Orthopoxvirus: Venus Reporter Primary qHTS; Potency, µM (highest dose often 36.5 µM), most hits filed as inhibitors; AID 720580, 2013; Vaccinia virus Venus reporter expression, fluorescence; actives 0.46% (n = 330,000); calls by dose curve; tested in A549 cells; note: nearly all actives have a fitted effect of over 30% in size
HCV inh – qHTS Assay for Inhibitors of Hepatitis C Virus (HCV). AID 651820, 2012. Huh7.5.1 HCVcc-Cre infection, luciferase reporter, 44 h. Potency, µM (top dose mostly 41.8 µM), actives largely listed as inhibitors. actives 3.4% (n = 340,000)
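After 44 h co-culture of compound, cells and HCVcc-Cre (~0.5 moi), substrate is added for 15 min at room temperature and luciferase measured over 15 sec. Cells were seeded at 1,000/well and pre-cultured 4 h.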
Numbers stand for hits; n = inactive; u = inconclusive; x = no result shown; ! = not confirmed by another sample; [ ] = dose if it differs, or a comment. A selection: hits, their analogues and other compounds. The true share with any hit is near 9.3%. Unless noted, calls come from the whole dose curve; as a rule, active = well fitted curve in the direction sought with a large enough effect; inconclusive = small, poorly fitted or top-dose-only effect, or another doubt; inactive = no such curve, though single readings can be large; an effect the other way counts as inactive or inconclusive.

SMILES	FMDV antiviral	HCMV antiviral	VACV mCherry inh	Sm TGR inh	VACV Venus inh	HCV inh
CCCN1C=CC(=C2C(=O)c3ccccc3C2=O)C=C1	1µM	-98	x	n	x	n
Cc1cccc(CSc2ccc(-c3ccco3)nn2)c1	n	n	n	u	n	n
Cc1cccc(Nc2nc(N)c([N+](=O)[O-])c(N3CCCC(C)C3)n2)c1 (configuration not stated)	22.4µM	-77.3	12.6µM	n	10µM	u
O=C(COC(=O)c1ccccn1)Nc1ccc(S(=O)(=O)N2CCOCC2)cc1	n	n	x	n	n	n
O=C(c1cccc(F)c1)n1nnc2ccccc21	n	n	x	35µM	x	n
CCCN1CNc2c(c(=O)[nH]c(=S)n2CCc2cccc(C)c2)C1	x	x	n	x	n	x
S=C(NCC1CCCO1)N1CCN(c2ccccc2)CC1 (configuration not stated)	n	n	n	n	n	n
Cc1ccc(/C=C/C(O)=C2/C(=O)N(C)C3(C)CC2c2ccccc2O3)cc1 (configuration not stated)	14.1µM	-97.5	u	n	u	u
N#Cc1c(C(F)(F)F)cc(-c2cccs2)nc1SCC(=O)Nc1ccc(F)cc1	u	n	n	n	n	x
CN(Cc1ccco1)c1ncncc1-c1cccnc1	n	x	x	x	x	x
CCNC(=S)N1CCn2cccc2C1c1cccnc1 (configuration not stated)	n	n	n	n	n	n
CCn1cc(C(=O)NCCc2ccc(OC)c(OC)c2)c(=O)c2cc(S(=O)(=O)N(C)C3CCCCC3)ccc21	n	-72.5	u	n	u	x
O=C1C(=Cc2ccco2)CCCC1=Cc1ccco1	n	n	n	x	n	n
C#CCOC(=O)c1ccccc1C(=O)n1nnc2ccccc21	22µM	n	x	n	x	n
Oc1ccc(CNc2cccc(F)c2F)c2cccnc12	x	x	x	0.112µM	x	x
Cc1cccc(OCC(=O)Nc2ccc(N3CCCC3)cc2)c1C	x	n	n	31.6µM	n	u
O=C(O)c1ccccc1C(=O)Nc1ccc(Oc2ccccc2)cc1	n	n	n	n	n	n
COc1ccc(CNC(=O)Cc2nn(C)c(=O)c3ccccc23)cc1	15.8µM	u	x	n	u	u
Cc1ccc(C(=O)C(C(=O)/C=C/c2ccccc2)=C2SCCCS2)cc1	11µM	-97	u	n	u	u
CN1/C(=C\C(=O)COC(=O)c2ccco2)C(C)(C)c2ccccc21	u	n	x	n	x	n
CN1CCC(OC(=O)c2ccco2)CC1	n	n	n	n	n	n
CC1(C(=O)NNC(=O)c2ccc(=O)oc2)CC1Br (configuration not stated)	n	n	n	10µM	n	n
COc1ccc(NC(=O)C(CC(C)C)NC(=O)C2CCCCC2)c(OC)c1 (configuration not stated)	316µM!	u	n	n	n	n
COc1ccc(-c2c(-c3ccc(C#N)cc3)oc(=O)c3cc(OC)c(OC)cc23)cc1	n	n	n	x	n	u
c1cncc(N=c2scc(-c3cccc4ccccc34)n2CCCn2ccnc2)c1	u	u	n	n	n	u
SMILES	FMDV antiviral	HCMV antiviral	VACV mCherry inh	Sm TGR inh	VACV Venus inh	HCV inh
CCCCOc1ccccc1C1CC(=O)Nc2ccc3ccccc3c21 (configuration not stated)	n	-91.6	n[7.34 µM]	n	n[7.34 µM]	x
Cc1cc(OCCCn2c(CCNC(=O)C3CCCCC3)nc3ccccc32)ccc1Cl	n	-73.2	n[7.34 µM]	n	n[7.34 µM]	x
COc1ccc(S(=O)(=O)N(Cc2ccco2)Cc2cc3ccccc3[nH]c2=O)cc1	u	n	n	u	n	14µM
CC(O)CNc1nc2c(c(=O)n(C)c(=O)n2C)n1Cc1cccc(Br)c1 (configuration not stated)	x	n	n	n	n	11µM
O=C(COc1ccc(Cl)cc1)Nc1nc(-c2ccncc2)cs1	n	n	n	n	n	n
CCCC[C@H](CN[C@@H](CNC)[C@H](C)CC)NCCC12CCC(CC1)C2	n	-97	22µM	n	22µM	u
COC(=O)c1cn(-c2ccccc2)nc1-c1ccc(OC)cc1	n	n	n	n	n	12.6µM
COCc1cc(=O)[nH]c(-c2ccccc2)n1	n	n	x	n	x	n
CN(C)CCC(=O)c1ccc2c(c1)OCO2	n	n	x	0.63µM	x	n
CCN(CC)CCCN1C=C2C(=O)C(C)(OC(=O)CCc3ccccc3)C(=O)C=C2C=C1c1ccc(C#N)cc1 (configuration not stated)	n	x	n	39.8µM	n	n
Cc1ccc(S(=O)(=O)N2CCOCCOCCOCCOCCOCC2)cc1	n	n	x	n	x	n
O=C(NCc1ccccn1)c1cc(-c2ccc(-c3ccccc3)cc2)nc2ccccc12	n	-94.5	x	n	x	u
C[C@@H]1CN([C@@H](C)CO)C(=O)c2cc(-c3cccnc3)cnc2O[C@H]1CN(C)C(=O)c1cccc(F)c1	n	n	n	x	n	x
CO/N=C/c1ccc(N2CCN(C(=O)c3cccc(C(F)(F)F)c3)CC2)c([N+](=O)[O-])c1	u	n	x	n	x	u
CCN(CC)S(=O)(=O)c1ccc(C(=O)OCC(=O)NCc2ccco2)cc1	n	n	n	u	n	n
Cc1ccc(CN2CCc3nc(N4CCN(c5ncccn5)CC4)ncc3C2)cc1	u	n	n	n	n	x
COCCN(Cc1cc2cc3c(cc2nc1Cl)OCO3)C(=O)c1ccc(C)cc1	u	-69.5	x	n	x	u
C[C@@H](NC(=O)/C(C#N)=C/c1ccc(O)c(O)c1)c1ccccc1	n	-98	u	n	n	u
CC1(c2nnc(Cc3ccccc3)o2)CC(c2ccccc2[N+](=O)[O-])=NO1 (configuration not stated)	n	x	n	3.2µM	n	n
COc1cccc(CN2CCC2(C)C(=O)Nc2ccc(C)cc2)c1F (configuration not stated)	n	n	n	x	n	x
CC(=O)c1ccc(NC(=O)Nc2sc(NS(=O)(=O)c3ccccc3)nc2C)cc1	n	n	n	35µM	n	n
O=C(c1cc2ccccn2n1)N1CCN(c2cccc(C(F)(F)F)c2)CC1	u	-67.7	x	n	x	n
COc1ccc(CNC(=O)[C@@H]2CC=C[C@@H]3CCN(Cc4ccccc4)C(=O)[C@@H]32)cc1	n	n	n	x	n	n
COCCn1c(C)cc(C(=O)COc2cccnc2[N+](=O)[O-])c1C	n	-84	n	u	n	n
CCOC(=O)Nc1sc(NS(=O)(=O)c2ccccc2)nc1C	n	n	n	50µM	n	n
CC1=NN(c2ccccc2)C(=O)C1C(=S)SC1CC(=O)NC1=O (configuration not stated)	n	-87.7	n	x	n	x
CCn1cc(C(=O)NCCCOC)c(=O)c2cc(S(=O)(=O)N(C)C3CCCCC3)ccc21	n	n	n	n	n	n
CCCCN(CC)CCCNC(=O)c1cc2c(=O)n(CC)c3ccccc3c2s1	n	n	n	n	u	25.1µM
O=C(NCc1ccc2c(c1)OCO2)Nc1ccc2nsnc2c1	n	n	n	n	n	n
